# Measurements as given in PubChem BioAssay AID2291 (The Scripps Research Institute Molecular Screening Center, 2010).
# Screen size: about 16,000 compounds; about 75 (0.5%) were called active. This is one part of a sample in which actives are shown more often than they occur. Values without a mark were called inactive. Cut-off read from the data, not from the text of the source: active = inhibition above about 30%; inactive = the rest.
# Biological target: Protein phosphatase methylesterase 1 (Homo sapiens) (UniProt Q9Y570)
# Assay: Maybridge compound blocking human PME-1 (AID 2291)
# Details: recombinant PME-1, FP-Rh probe fluorescence polarization; at 9 µM; hits give high values
# Sequence of Protein phosphatase methylesterase 1 (Homo sapiens) (Q9Y570 whole entry, looked up): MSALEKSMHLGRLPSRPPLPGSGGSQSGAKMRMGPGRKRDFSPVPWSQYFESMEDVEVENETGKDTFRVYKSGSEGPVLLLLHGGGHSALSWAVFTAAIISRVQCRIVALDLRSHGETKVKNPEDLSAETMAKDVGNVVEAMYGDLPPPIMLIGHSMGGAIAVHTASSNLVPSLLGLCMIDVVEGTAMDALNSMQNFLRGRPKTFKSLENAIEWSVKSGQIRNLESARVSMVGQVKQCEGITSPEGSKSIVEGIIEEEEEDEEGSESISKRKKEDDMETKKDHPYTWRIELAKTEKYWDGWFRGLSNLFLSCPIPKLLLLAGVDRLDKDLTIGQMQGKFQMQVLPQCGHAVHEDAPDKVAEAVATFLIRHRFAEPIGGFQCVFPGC
row,Compound,inhibition
1,N#CC(C#N)=C/C=C(/Sc1nc2cc(Cl)ccc2s1)c1ccc(Cl)cc1,3.07%
2,CC(=O)Nc1cccc(-n2nnc(SCC(=O)c3cc(-c4ccccc4)no3)n2)c1,-46.5%
3,CC(C)CC(NC(=O)OC(C)(C)C)C(=O)OCc1ccc(CC(=O)O)cc1 (configuration not stated),-2.54%
4,COC(=O)c1ccccc1N(C)C(=O)c1cc(OC)c(OC)c(OC)c1,0.643%
5,CC(=O)N1CCc2cc(NC(=S)Nc3ccccc3Cl)ccc21,-0.615%
6,CN1CCCCC(C2=C(Cl)C(=O)CCC2)C1=O (configuration not stated),3.98%
7,Cc1ccc2oc(=O)n(CC/C(N)=N/OC(=O)c3ccc(C(F)(F)F)nc3C)c2c1,4.33%
8,CC1=C(C(=O)O)N2C(=O)[C@H](NC(=O)[C@@H](N)c3ccccc3)C2SC1 (some centres not stated),0.953%
9,COc1ccc(-c2csc(-c3cc(C)on3)n2)cc1,9.36%
10,CCOC(=O)C(NC(=O)Nc1ccccc1)(Nc1ccccc1OC)C(F)(F)F (configuration not stated),-0.9%
11,NNC(=O)c1cc2ccccc2s1,7.18%
12,NC(=O)C1CCN(CC(O)CSc2ccc(F)cc2)CC1 (configuration not stated),0.714%
13,COc1cccc(/C=N/NC(=S)Nc2cc(C(F)(F)F)cc(C(F)(F)F)c2)c1O,5.97%
14,O=C(Cc1cccc2ccccc12)NNC(=O)Nc1ccc(Cl)cc1,-12.8%
15,O=S(=O)(CCN1CCC(C(F)(F)F)CC1)c1ccccc1,5.79%
16,CSc1nc(N)n(-c2ccccc2)n1,2.24%
17,CC(=O)N1C=CC(c2c[nH]c3ccccc23)C=C1,-3.18%
18,CSc1c(C#N)c(N)nc(SCC(=O)c2ccc(OC(F)F)cc2)c1C#N,-10.3%
19,NC(=S)N/N=C\Cc1nnnn1-c1ccc(Cl)cc1,1.94%
20,FC(F)(F)c1cccc(-n2c(-c3ccncc3)n[nH]c2=S)c1,-4.3%
21,Cc1nnc(Sc2ccc([N+](=O)[O-])c(Sc3nnc(C)s3)n2)s1,5.33%
22,CC(=O)Nc1ccc(C)cc1N=Cc1ccncc1,2.67%
23,O=C(O)c1cnc(NCc2ccccc2)s1,-5.43%
24,O=C(O)c1onc2ccccc12,-2.58%
25,OC(COc1ccc(Cl)c(Cl)c1)CN1CCC(Nc2nccc(C(F)(F)F)n2)CC1 (configuration not stated),-0.258%
26,Cc1ccc(/C=c2\sc3nc4ccccc4n3c2=O)o1,7.34%

row,Compound,inhibition
1,OCCNC(=S)Nc1ccccc1-c1ccccc1,0.487%
2,O=[N+]([O-])c1ccc(C2CC2(Br)Br)cc1 (configuration not stated),0.49%
3,CS/C(N)=N/N=C/c1cccs1,1.26%
4,COC(=O)c1scc(S(=O)(=O)Cc2ccco2)c1N/N=C(\C#N)S(=O)(=O)C(C)C,7.89%
5,O=C(Nc1cc2ccccc2s1)N1CCN(Cc2c(F)cccc2Cl)CC1,0.279%
6,COC(=O)c1cc(OC)c(OC)cc1NC(=O)CSc1ccc(Cl)cc1,5.14%
7,Nc1ccccc1SCc1cc([N+](=O)[O-])cc2c1OCOC2,5.44%
8,CC(C)(C)c1ccc(NC(=O)c2ccco2)c(NC(=O)C(Cl)(Cl)Cl)c1,2.58%
9,COc1ccc(COCC(O)CN2CCC(C(N)=O)CC2)cc1 (configuration not stated),1.38%
10,CC1(C)C=Cc2cc(-c3noc(-c4ccccc4)n3)ccc2O1,-23.5%
11,CCOC(=O)C(O)(NC(=O)Nc1ccccc1)C(F)(F)F (configuration not stated),6.03%
12,Cc1nc2cc3c(cc2s1)OCO3,-0.92%
13,CCOC(=O)CNC(=O)CCc1cc(OC)c(OC)c(OC)c1,6.62%
14,CN(Cc1nnc(-c2ccc3ccccc3c2)o1)c1nnc(C(F)(F)F)s1,3.28%
15,CCCCCCCCCCCCCC#CC(O)C(N)CO (configuration not stated),-4.1%
16,CN(NS(=O)(=O)CS(C)(=O)=O)c1ncccc1[N+](=O)[O-],5.17%
17,CCOC(=O)C(=CNc1cc(C(F)(F)F)ccc1NCc1ccccc1)C(=O)OCC,1.63%
18,CCOC(=O)c1cnc2c(S(=O)(=O)C(C)C)csc2c1Sc1cccc(Cl)c1,3.84%
19,N#Cc1c(-c2cccs2)oc(-n2cccc2)c1-c1cc(Br)cs1,-56.1%
20,N#C/C(=C\N1CCc2ccccc21)S(=O)(=O)c1ccc(C(F)(F)F)cn1,2.09%
21,CC1=NOC(=O)/C1=C\c1ccccc1,3.58%
22,O=C1CSC(=S)N1c1ccc(N2CCCCCC2)c(N2C(=O)CSC2=S)c1,-4.27%
23,FC(F)(F)C1=CC=NCCN1,10.1%
24,O/N=C(\c1ccccc1)c1ccccn1,1.61%
25,Cc1ccc(NC(=S)C(C#N)C(=O)N2CCCC2)c(C)c1 (configuration not stated),-4.1%
26,CCOC(=O)c1c(-c2ccco2)csc1NC(=O)Nc1ccc(Cl)cc1,-41.9%

row,Compound,inhibition
1,COCCOc1ccc(NC(=S)N2CCOCC2)cc1,-0.885%
2,Cn1c(=O)c(C#N)cn(-c2ccccc2)c1=O,2.81%
3,Cn1/c(=N\N=C2CCCCC2)sc2ccccc21,24.3%
4,CC(C)(C)C(=O)OCC(N)=S,-1.98%
5,Cc1cc(NCc2cccnc2)no1,1.95%
6,Oc1ccccc1C=Nc1ccc(F)cc1,-4.6%
7,CCOC(=O)N/N=C(\C)c1cccc(NC(C)=O)c1,-0.548%
8,O=C(NNc1ccccc1C(F)(F)F)NS(=O)(=O)c1ccc(Cl)cc1,5.25%
9,CCCCc1c(COC)nc(-c2ccc(Cl)cc2)[nH]c1=O,2.14%
10,NC(=O)c1ccccc1OCCOc1ccccc1C(N)=O,-1.29%
11,O=C(O)CSC(SCC(=O)O)c1ccc2c(c1)OCO2,-0.753%
12,COC(=O)c1sc(SC)c(-c2ccn[nH]2)c1C,2.07%
13,O=C1C(Cl)=C(Oc2cc(Cl)c(Cl)cc2Cl)C(=O)c2ccccc21,33.4% (active)
14,O=C1c2ccc3c4c(ccc(c24)C(=O)N1c1ccccc1)C(=O)N(c1ccccc1)C3=O,5.87%
15,CCOC(=O)c1c(NC(=S)Nc2ccccc2)sc2c1CCN(C)C2,-2.27%
16,COc1ccccc1NC(=O)c1ccc(C#Cc2ccccc2)o1,-10.2%
17,Cc1cc2nc(C)c(C)nc2cc1C,-1.82%
18,O/N=C/c1ccc(F)c(Cl)c1,2.78%
19,O=C(Nn1cnnc1)c1cccs1,5.13%
20,Fc1ccc(COc2ccc(-c3nnco3)cc2)cc1,4.75%
21,NNC(=O)c1csc(-c2ccc(C(F)(F)F)cn2)n1,4.74%
22,CCOC(=O)c1c(N/N=C\c2ccccc2O)n[nH]c1C,7.03%
23,OC(COc1ccc(F)cc1)(c1ccccc1)c1ccccc1,2.52%
24,CCOC(=O)c1ccc2nc(C(F)(F)F)cc(N3CCN(Cc4ccccc4)CC3)c2c1,-1.13%
25,OC(c1ccncc1)c1c[nH]c2ccccc12 (configuration not stated),-0.868%
26,O=C(CNC(=O)c1ccccc1F)c1ccc(Br)cc1,-7.48%

row,Compound,inhibition
1,N#Cc1c(N)nc2c3c1NC(O)(c1ccccc1)C(C#N)C3c1cc(Cl)ccc1O2 (configuration not stated),-25.9%
2,O=C(CN1C(=O)/C(=C/c2ccccc2Cl)N=C1c1ccccc1)c1ccccc1,-14%
3,CCOC(=O)NC(=O)/C(=C/NCc1cccs1)C(=O)OCC,0.233%
4,O=c1[nH]/c(=C/c2ccc(OC(F)(F)F)cc2)c(=O)[nH]/c1=C/c1ccc(OC(F)(F)F)cc1,-0.938%
5,O=C1CCN(Cc2ccccc2)C(=O)N1c1ccc2c(c1)CCO2,5.14%
6,COc1ccc(/C=C(\NC(=O)c2ccccc2)C(=O)N/N=C/c2ccc3c(c2)OCO3)cc1,-5.56%
7,COc1ccc(NC(=O)C2CC(C)=C(C)CC2C(=O)O)c(N2CCOCC2)n1 (configuration not stated),1.52%
8,OCCNc1nc2ccccc2[nH]1,-2.41%
9,Cn1c(S(=O)(=O)O)nc2ccccc21,3.94%
10,O=C(NNC(=O)C1c2ccccc2Oc2ccccc21)c1cccc(F)c1,0.119%
11,O=S(=O)(c1ccc2c(c1)OCCO2)N1CCN(c2ccc(C(F)(F)F)cn2)CC1,27.1%
12,N#CC(Cc1ccccc1)Sc1ccccc1 (configuration not stated),3.19%
13,COc1ccc(-c2ccc(/C=N/NC(=O)CCc3ccc(O)cc3)s2)cc1,-3.06%
14,C/C(=N\NC(N)=S)c1cc2cc(Cl)ccc2o1,-1.43%
15,O=C(Oc1ccccc1N1CCCCC1)c1sc2ccccc2c1Cl,-0.751%
16,Cc1ccc2oc(-c3cccs3)nc2c1,2.37%
17,CCOC(=O)NN(C(=O)OCC)c1c(C)c(C)c(C)c(C)c1C,-1.33%
18,O=C(Nc1ccc(OCc2ccccc2)cc1)OCC1CN(Cc2ccccc2)CCO1 (configuration not stated),5.09%
19,Cc1ccc(OC(=O)c2nn(-c3ccccc3)nc2C)c([N+](=O)[O-])n1,-1.37%
20,Cn1cnc([N+](=O)[O-])c1N1CCN(C(c2ccccc2)c2ccccc2)CC1,0.986%
21,O=C(O)c1ccccc1/C=N/Nc1cc(Cl)ccc1Cl,6.19%
22,CCCCC#Cc1cncc(C(=O)NNC(=O)Nc2ccc(Cl)cc2)c1,2.26%
23,COC(=O)c1cc(S(=O)(=O)NCc2csc(-c3cccs3)n2)oc1C,-1.1%
24,COc1cc(CC/C(C)=N/O)ccc1O,3.22%
